# Laboratory results as given in PubChem BioAssay.
# Several values for one entry are separate records, joined by “and”; a condition that tells them apart may be missing. Equal entries are not always repeated. Activity calls are given as the source filed them. Rule as the data show it, unless noted: active = parasite load remaining mostly below about 12% (no sharp cut-off); inactive = mostly above about 10%.
# Tests used:
# [1] = antimalarial activity against Dd2 strain (AID 2302;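 active = growth inhibition above 50% at the single 2 µM test dose, taken to imply half-maximal potency below 2 µM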;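 also: 0% = DMSO untreated growth and 100% = chloroquine plus artemisinin killed control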); details: P. falciparum Dd2 in RBCs, LDH growth readout, 72 h; at 2 µM; stronger effect = higher value
# [2] = human hepatoma cell viability loss – ATP luminescence, cytotoxicity control for P. falciparum antimalarial project, primary screen (AID 2303;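 active = inhibition above 50%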;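 also: 0% = DMSO wells and 100% = digitonin-killed cells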); details: HepG2 viability, 24-48 h, at 10 µM, stronger effect = higher value
# [3] = target: L-lactate dehydrogenase (Plasmodium falciparum (isolate CDC / Honduras)) (UniProt Q27743); assay: PfLDH activity inhibition – cell lysate, 3D7 strain, counter-screen for P. falciparum growth inhibition project (AID 2304; call rule not given here;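 also: 0% = vehicle and 100% = reference inhibitor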); details: P. falciparum 3D7 crude extract, LDH APAD/NBT absorbance; at 2 µM; stronger effect = higher value
# [4] = inhibition of 3D7 malaria parasite growth – strain 3D7 (AID 2306; call rule not given here;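 also: 0% = DMSO wells and 100% = chloroquine plus artemisinin control wells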); details: P. falciparum 3D7 erythrocytic growth, LDH absorbance, 72 h; at 2 µM; stronger effect = higher value
# [5] = system: Hepatitis C virus NS3 helicase; assay: blockers of NS3h binding to ssDNA – biochemical, fluorescence polarization, LOPAC1280 library, primary screen (AID 687035; in the data active = inhibition above about 37%); details: Purified HCV NS3 helicase, Cy5-dT15 ssDNA binding fluorescence polarization; stronger effect = higher value; concentration not given here
# [6] = compounds altering Cy5-DNA-NS3h complex signal – biochemical, LOPAC1280, artefact control for HCV NS3 helicase inhibitor project (AID 687037; call rule not given here); details: Cy5-DNA-NS3h complex fluorescence interference counterscreen
# [7] = Wnt pathway potentiators raising nuclear beta-catenin – imaging, WNT3A-conditioned medium, mouse C2C12, NPC library, primary screen (AID 1117326; in the data active = nuclear beta-catenin stimulation mostly above about 4.2%, no sharp cut-off; inactive = mostly below about 10%); details: stronger effect = higher value
# [8] = compounds altering viability of human ES cells (AID 493140; call rule not given here;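 also: cells exposed to compounds for four days before counting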); details: human embryonic stem cell survival screen; stronger effect = higher value
# [9] = P. berghei load reduction in hepatocytes – cell-based, HepG2, luciferase luminescence, HepG2 viability, primary screen (AID 624349);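 also: 100% = mean of DMSO negative control wells on the same plate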; details: P. berghei liver stage in HepG2, luciferase luminescence, concentration not given here; parasite load remaining: stronger effect = lower value; viability: measured here: HepG2 viability without parasites
# [10] = glutamate transport activators, MN-1 cells, MN-1 cell line (AID 1612); details: MN-1 motor neuron cells, stronger effect = higher value;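 also: tested at 1 µM final; 0% = mean of DMSO vehicle wells on each plate; positive means more glutamate uptake than control and negative means less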
# [11] = 75Q-TubH aggregate inhibition, S. cerevisiae, yeast (AID 1616); details: S. cerevisiae 75Q-TubH polyglutamine aggregation suppression; stronger effect = higher value
# [12] = compounds altering circadian rhythm period length – cell-based, LOPAC library, luminescence reporter (AID 2774; call rule not given here;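 also: values are relative to mean of DMSO wells on each plate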); details: circadian reporter cells, at 7 µM, actives lie on both sides
# Sequence of L-lactate dehydrogenase (Plasmodium falciparum (isolate CDC / Honduras)) (Q27743 whole entry, looked up): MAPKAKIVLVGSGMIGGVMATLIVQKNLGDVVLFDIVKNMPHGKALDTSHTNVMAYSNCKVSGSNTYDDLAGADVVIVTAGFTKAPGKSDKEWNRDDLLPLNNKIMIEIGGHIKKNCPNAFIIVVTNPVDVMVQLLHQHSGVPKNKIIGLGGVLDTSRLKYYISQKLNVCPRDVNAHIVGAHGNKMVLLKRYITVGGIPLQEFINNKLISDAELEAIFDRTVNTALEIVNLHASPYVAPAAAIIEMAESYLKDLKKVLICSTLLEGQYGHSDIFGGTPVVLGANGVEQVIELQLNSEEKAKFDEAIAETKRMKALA
smiles,measurement,setting,value
CCCCCCCC/C=C\CCCCCCCC(=O)NCc1ccc(O)c(OC)c1,growth inhibition,[1],93% (active)
same,inhibition,[2],-7% (inactive)
same,inhibition,[3],-7% (inactive)
same,growth inhibition,[4],96% (active)
same,inhibition,[5],-4% (inactive)
same,fluorescence ratio (interference),[6],1 (inactive)
same,nuclear beta-catenin stimulation,[7]; at 10 µM,0% (inactive)
same,nuclear beta-catenin stimulation,"[7]; stimulation, at 2 µM",-1.2%
CCN(CC)Cc1cc(Nc2ccnc3cc(Cl)ccc23)ccc1O,growth inhibition,[1],99% (active)
same,inhibition,[2],-2% (inactive)
same,inhibition,[3],3% (inactive)
same,growth inhibition,[4],102% (active)
same,survival,[8],6.17 (inactive)
same,parasite load remaining,[9],2.94% (inactive) and 43.6% (inactive)
same,viability,[9],35.5% and 83.9%
same,nuclear beta-catenin stimulation,[7]; at 10 µM,0.5% (inactive)
same,nuclear beta-catenin stimulation,"[7]; stimulation, at 2 µM",-1.5%
Cc1cc(O)cc(C)c1Cl,glutamate uptake change,[10],-5.88%
same,aggregation suppression score,[11],0.248
same,parasite load remaining,[9],69.1% (inactive) and 37.2% (inactive)
same,viability,[9],76.7% and 78.6%
same,nuclear beta-catenin stimulation,[7]; at 10 µM,-0.1% (inactive)
same,nuclear beta-catenin stimulation,"[7]; stimulation, at 2 µM",2%
O=C(OCc1ccccc1)c1ccccc1,glutamate uptake change,[10],36%
same,aggregation suppression score,[11],0.363
same,parasite load remaining,[9],82.1% (inactive) and 33.8% (inactive)
same,viability,[9],68.9% and 89.1%
same,nuclear beta-catenin stimulation,[7]; at 10 µM,0.4% (inactive)
same,nuclear beta-catenin stimulation,"[7]; stimulation, at 2 µM",2.2%
CCN(CC)CCOC(=O)C(c1ccccc1)C1CCCCC1 (stereo unspecified),glutamate uptake change,[10],1.54%
same,aggregation suppression score,[11],1.17
same,survival,[8],3.67 (inactive)
same,parasite load remaining,[9],67.5% (inactive) and 28.1% (inactive)
same,viability,[9],92.4% and 69.7%
same,nuclear beta-catenin stimulation,[7]; at 10 µM,5% (inactive)
same,nuclear beta-catenin stimulation,"[7]; stimulation, at 2 µM",0.5%
Oc1ccc(Cl)c2cccnc12,glutamate uptake change,[10],42.4%
same,aggregation suppression score,[11],0.0533
same,parasite load remaining,[9],109% (inactive) and 39.2% (inactive)
same,viability,[9],67.1% and 81.7%
same,nuclear beta-catenin stimulation,[7]; at 10 µM,26.2% (inactive)
same,nuclear beta-catenin stimulation,"[7]; stimulation, at 2 µM",2.1%
CC(=O)OC(C)C[N+](C)(C)C (stereo unspecified),period change,[12],-0.04 h (inactive)
same,survival,[8],1.33 (inactive)
same,parasite load remaining,[9],94% (inactive) and 73.8% (inactive) and 58% (inactive)
same,viability,[9],94.5% and 73.8% and 92.8%
same,inhibition,[5],-2% (inactive)
same,fluorescence ratio (interference),[6],0.9 (inactive)
same,nuclear beta-catenin stimulation,[7]; at 10 µM,1.5% (inactive)
same,nuclear beta-catenin stimulation,"[7]; stimulation, at 2 µM",3.2%
Nc1ccc(N=Nc2ccccc2)c(N)n1,glutamate uptake change,[10],-9.75%
same,aggregation suppression score,[11],1.49
same,survival,[8],4 (inactive)
same,parasite load remaining,[9],122% (inactive) and 140% (inactive) and 51.9% (inactive)
same,viability,[9],90.8% and 67.3% and 81.9%
same,nuclear beta-catenin stimulation,[7]; at 10 µM,5.9% (inactive)
same,nuclear beta-catenin stimulation,"[7]; stimulation, at 2 µM",3.5%
CCOc1ccc2nc3cc(N)ccc3c(N)c2c1,growth inhibition,[1],70% (active)
same,inhibition,[2],8% (inactive)
same,inhibition,[3],0% (inactive)
same,growth inhibition,[4],98% (active)
same,nuclear beta-catenin stimulation,[7]; at 10 µM,9.5% (inactive)
same,nuclear beta-catenin stimulation,"[7]; stimulation, at 2 µM",0.7%
Nc1nc(=S)c2[nH]cnc2[nH]1,glutamate uptake change,[10],-1.16%
same,aggregation suppression score,[11],1.86
same,parasite load remaining,[9],146% (inactive) and 64.9% (inactive)
same,viability,[9],48.2% and 41.8%
same,nuclear beta-catenin stimulation,[7]; at 10 µM,14.8% (inactive)
same,nuclear beta-catenin stimulation,"[7]; stimulation, at 2 µM",6.2%
CC(C)(C)CC(C)(C)c1ccc(O)c(Cc2ccc(Cl)cc2Cl)c1,glutamate uptake change,[10],-22.5%
same,aggregation suppression score,[11],0.498
same,parasite load remaining,[9],157% (inactive)
same,viability,[9],83.5%
same,nuclear beta-catenin stimulation,[7]; at 10 µM,0.1% (inactive)
same,nuclear beta-catenin stimulation,"[7]; stimulation, at 2 µM",6.3%
Oc1c(Br)cc(Br)c2cccnc12,glutamate uptake change,[10],4.76%
same,aggregation suppression score,[11],-0.0132
same,parasite load remaining,[9],81.4% (inactive)
same,viability,[9],68.8%
same,nuclear beta-catenin stimulation,[7]; at 10 µM,4.7% (inactive)
same,nuclear beta-catenin stimulation,"[7]; stimulation, at 2 µM",0.1%
C/C=C(/C(=C/C)c1ccc(O)cc1)c1ccc(O)cc1,glutamate uptake change,[10],-21.7%
same,aggregation suppression score,[11],0.184
same,survival,[8],5.92 (inactive)
same,parasite load remaining,[9],99.8% (inactive) and 85.1% (inactive) and 15.2% (inactive)
same,viability,[9],93.2% and 76.6% and 68.2%
same,nuclear beta-catenin stimulation,[7]; at 10 µM,20.4% (inactive)
same,nuclear beta-catenin stimulation,"[7]; stimulation, at 2 µM",2.2%
NC(N)=N/N=C/c1c(Cl)cccc1Cl,period change,[12],0.195 h (inactive)
same,survival,[8],17.8 (inactive)
same,parasite load remaining,[9],15.7% (inactive) and 61% (inactive) and 36.4% (inactive)
same,viability,[9],48.5% and 89.8% and 102%
same,nuclear beta-catenin stimulation,[7]; at 10 µM,-0.1% (inactive)
same,nuclear beta-catenin stimulation,"[7]; stimulation, at 2 µM",-1.1%
CN1C(C)(C)CCCC1(C)C,period change,[12],-0.07 h (inactive)
same,survival,[8],3.5 (inactive)
same,parasite load remaining,[9],91.5% (inactive) and 53.1% (inactive)
same,viability,[9],99.3% and 92.2%
same,nuclear beta-catenin stimulation,[7]; at 10 µM,1.1% (inactive)
same,nuclear beta-catenin stimulation,"[7]; stimulation, at 2 µM",0.5%
Oc1c(I)cc(I)c2cccnc12,glutamate uptake change,[10],78.2%
same,aggregation suppression score,[11],0.108
same,parasite load remaining,[9],92.2% (inactive) and 20.2% (inactive)
same,viability,[9],77.1% and 92.8%
same,nuclear beta-catenin stimulation,[7]; at 10 µM,0.7% (inactive)
same,nuclear beta-catenin stimulation,"[7]; stimulation, at 2 µM",1%
CCCCCCc1ccc(O)cc1O,glutamate uptake change,[10],15.5%
same,aggregation suppression score,[11],-0.0012
same,parasite load remaining,[9],87.3% (inactive) and 55.4% (inactive)
same,viability,[9],71.9% and 91.6%
same,nuclear beta-catenin stimulation,[7]; at 10 µM,7.5% (inactive)
same,nuclear beta-catenin stimulation,"[7]; stimulation, at 2 µM",2.1%
O=C1C(O)=C(O)C(=O)C(O)=C1O,glutamate uptake change,[10],5.54%
same,aggregation suppression score,[11],1.42
same,survival,[8],4.75 (inactive)
same,parasite load remaining,[9],67.5% (inactive) and 145% (inactive) and 28.2% (inactive)
same,viability,[9],94.1% and 90.9% and 99%
same,nuclear beta-catenin stimulation,[7]; at 10 µM,-1.5% (inactive)
same,nuclear beta-catenin stimulation,"[7]; stimulation, at 2 µM",0.7%
O=C1OC(c2ccc(O)cc2)(c2ccc(O)cc2)c2ccccc21,glutamate uptake change,[10],-16.5%
same,aggregation suppression score,[11],1.31
same,parasite load remaining,[9],95% (inactive) and 84.8% (inactive)
same,viability,[9],73.9% and 95.1%
same,nuclear beta-catenin stimulation,[7]; at 10 µM,1.3% (inactive)
same,nuclear beta-catenin stimulation,"[7]; stimulation, at 2 µM",0%
CCN(CC)CCOc1ccc(/C(=C(\Cl)c2ccccc2)c2ccccc2)cc1,glutamate uptake change,[10],-0.41%
same,aggregation suppression score,[11],0.524
same,parasite load remaining,[9],16% (inactive) and 5.06% (inactive)
same,viability,[9],73.6% and 90.4%
same,nuclear beta-catenin stimulation,[7]; at 10 µM,40.9% (active)
same,nuclear beta-catenin stimulation,"[7]; stimulation, at 2 µM",12.4%
CCN(CC)C(C)CN1c2ccccc2Sc2ccccc21 (stereo unspecified),glutamate uptake change,[10],47.6%
same,aggregation suppression score,[11],1.19
same,survival,[8],4.08 (inactive)
same,parasite load remaining,[9],77.1% (inactive) and 61.6% (inactive) and 39% (inactive)
same,viability,[9],89.3% and 65.2% and 91.5%
same,inhibition,[5],-1% (inactive)
same,fluorescence ratio (interference),[6],1 (inactive)
same,nuclear beta-catenin stimulation,[7]; at 10 µM,3.4% (inactive)
same,nuclear beta-catenin stimulation,"[7]; stimulation, at 2 µM",0.5%
CC1CCC(NC(=O)N(CCCl)N=O)CC1 (stereo unspecified),glutamate uptake change,[10],-7.99%
same,aggregation suppression score,[11],0.0109
same,parasite load remaining,[9],62.2% (inactive) and 25.6% (inactive)
same,viability,[9],87.1% and 108%
same,nuclear beta-catenin stimulation,[7]; at 10 µM,5.9% (inactive)
same,nuclear beta-catenin stimulation,"[7]; stimulation, at 2 µM",4.9%
C=CC(N)CCC(=O)O (stereo unspecified),period change,[12],0.105 h (inactive)
same,survival,[8],14.4 (inactive)
same,parasite load remaining,[9],117% (inactive) and 83.3% (inactive) and 20.7% (inactive)
same,viability,[9],112% and 77.9% and 99.3%
same,inhibition,[5],0% (inactive)
same,fluorescence ratio (interference),[6],1 (inactive)
same,nuclear beta-catenin stimulation,[7]; at 10 µM,1.7% (inactive)
same,nuclear beta-catenin stimulation,"[7]; stimulation, at 2 µM",0.5%
Cc1cn[nH]c1,period change,[12],0.23 h (inactive)
same,parasite load remaining,[9],51% (inactive)
same,viability,[9],102%
same,inhibition,[5],-3% (inactive)
same,fluorescence ratio (interference),[6],0.9 (inactive)
same,nuclear beta-catenin stimulation,[7]; at 10 µM,-2.1% (inactive)
same,nuclear beta-catenin stimulation,"[7]; stimulation, at 2 µM",-2%
